# PubChem BioAssay (EPA / NIEHS)
# Active and inactive are the calls of the source. How the source made its calls: active means hit-call score of the fitted dose curve at least 0.9, where 1 is the maximum; inactive means score below 0.9.
# Columns and labels:
# [1] = biological target: Bile acid receptor (Homo sapiens) (UniProt Q96RI1); assay: ATG_IR1_CIS: Attagene CIS-FACTORIAL HepG2 Assay for human Nuclear Receptor Subfamily 1 Group H Member 4 (NR1H4), IR1 submotif (AID 2282946); conditions: IR1 reporter transcription, actives raise or lower the signal
# Sequence of Bile acid receptor (Homo sapiens) (Q96RI1 whole entry, looked up, the tested form may be a part): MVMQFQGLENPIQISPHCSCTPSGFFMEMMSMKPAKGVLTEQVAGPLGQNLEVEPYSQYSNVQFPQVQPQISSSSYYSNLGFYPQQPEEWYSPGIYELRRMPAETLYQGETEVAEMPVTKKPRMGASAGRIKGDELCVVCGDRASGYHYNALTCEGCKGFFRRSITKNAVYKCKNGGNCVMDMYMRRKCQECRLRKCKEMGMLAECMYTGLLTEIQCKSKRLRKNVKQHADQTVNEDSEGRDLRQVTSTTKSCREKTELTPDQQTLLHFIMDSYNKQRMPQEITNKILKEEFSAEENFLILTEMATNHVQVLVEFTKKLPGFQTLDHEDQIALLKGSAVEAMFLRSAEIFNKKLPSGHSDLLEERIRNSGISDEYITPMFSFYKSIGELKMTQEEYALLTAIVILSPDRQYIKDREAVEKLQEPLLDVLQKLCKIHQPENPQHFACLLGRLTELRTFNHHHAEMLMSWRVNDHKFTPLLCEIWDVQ
# Outline: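 Cells (human HepG2) carry transiently transfected cis-promoter reporter transcription units. Compounds are incubated 24 h, total RNA is reverse-transcribed and amplified, and labelled fragments are resolved by capillary electrophoresis. Curves use DMSO as baseline.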
# [2] = ATG_GRE_CIS: Attagene CIS-FACTORIAL HepG2 Assay for human Glucocorticoid Response Elements (GRE) (AID 2282947); conditions: HepG2 GRE cis-reporter, Attagene multiplex mRNA; actives raise or lower the signal
# Outline: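 Assay uses human hepatoma HepG2 cells transfected with cis-promoter reporter units, exposed 24 h. mRNA from reporters detected by RT-PCR plus capillary electrophoresis; DMSO serves as negative control and baseline.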
# [3] = ATG_ISRE_CIS: Attagene CIS-FACTORIAL HepG2 Assay for human Interferon Regulatory Factor 1 (IRF1) binding to an Interferon-Stimulated Response Element (ISRE) (AID 2282948); conditions: HepG2 ISRE cis-reporter (Attagene), mRNA transcription readout; actives raise or lower the signal
# Outline: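 Quantitation relies on labelled RT-PCR fragments separated by capillary electrophoresis. Human HepG2 cells bearing cis-promoter reporter constructs were treated 24 h; DMSO served as baseline for bidirectional fitting.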
# [4] = ATG_M_32_CIS: Attagene CIS-FACTORIAL HepG2 Assay for M32 Transcription Factor (Internal Marker) (AID 2282949); conditions: HepG2 Attagene cis-factorial M32 reporter, mRNA; actives raise or lower the signal;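 further: background control marker of the multiplexed CIS panel rather than a real target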
# Outline: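 Internal background marker read-out: RT-PCR/capillary electrophoresis fluorescence of reporter transcripts from transiently transfected HepG2 cells after 24 h chemical exposure. Activity fitted bidirectionally relative to DMSO negative control.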
# [5] = ATG_M_06_CIS: Attagene CIS-FACTORIAL HepG2 Assay for M06 Transcription Factor (Internal Marker) (AID 2282950); conditions: HepG2 Attagene CIS-FACTORIAL M06 internal marker reporter; actives raise or lower the signal
# Outline: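 Internal background marker within multiplexed cis-reporter HepG2 system. Cells transiently transfected, dosed 24 h; reporter mRNA measured by RT-PCR, HpaI digestion and capillary electrophoresis. Bidirectional fit relative to DMSO.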
# [6] = biological target: Hepatocyte nuclear factor 6 (Homo sapiens) (UniProt Q9UBC0); assay: ATG_HNF6_CIS: Attagene CIS-FACTORIAL HepG2 Assay for human Hepatocyte Nuclear Factor 6 (HNF6) (AID 2282952); conditions: HepG2 Attagene cis-factorial HNF6 reporter transcription; actives raise or lower the signal
# Sequence of Hepatocyte nuclear factor 6 (Homo sapiens) (Q9UBC0 whole entry, looked up): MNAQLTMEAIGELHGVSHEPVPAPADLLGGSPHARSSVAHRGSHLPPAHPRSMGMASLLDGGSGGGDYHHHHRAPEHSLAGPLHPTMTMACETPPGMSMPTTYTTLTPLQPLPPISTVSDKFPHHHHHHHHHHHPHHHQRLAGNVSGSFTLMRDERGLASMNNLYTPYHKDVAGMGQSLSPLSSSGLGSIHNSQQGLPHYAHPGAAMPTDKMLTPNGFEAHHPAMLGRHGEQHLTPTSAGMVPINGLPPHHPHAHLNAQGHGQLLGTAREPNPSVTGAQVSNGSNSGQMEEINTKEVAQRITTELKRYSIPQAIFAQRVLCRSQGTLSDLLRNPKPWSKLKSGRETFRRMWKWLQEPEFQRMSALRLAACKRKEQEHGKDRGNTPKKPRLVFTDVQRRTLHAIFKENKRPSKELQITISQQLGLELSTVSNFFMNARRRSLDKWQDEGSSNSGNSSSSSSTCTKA
# Outline: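 HepG2, transient MRTU transfection (cis promoters); 24 h chemical exposure; total RNA → oligo(dT) RT → PCR → 6-FAM labelling → HpaI cut → CE; bidirectional fit vs DMSO.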
# [7] = biological target: Heat shock factor protein 1 (Homo sapiens) (UniProt Q00613); assay: ATG_HSE_CIS: Attagene CIS-FACTORIAL HepG2 Assay for human Heat Shock Transcription Factor 1 (HSE) (AID 2282953); conditions: HepG2 HSE cis-reporter, Attagene RNA transcription; actives raise or lower the signal
# Sequence of Heat shock factor protein 1 (Homo sapiens) (Q00613 whole entry, looked up): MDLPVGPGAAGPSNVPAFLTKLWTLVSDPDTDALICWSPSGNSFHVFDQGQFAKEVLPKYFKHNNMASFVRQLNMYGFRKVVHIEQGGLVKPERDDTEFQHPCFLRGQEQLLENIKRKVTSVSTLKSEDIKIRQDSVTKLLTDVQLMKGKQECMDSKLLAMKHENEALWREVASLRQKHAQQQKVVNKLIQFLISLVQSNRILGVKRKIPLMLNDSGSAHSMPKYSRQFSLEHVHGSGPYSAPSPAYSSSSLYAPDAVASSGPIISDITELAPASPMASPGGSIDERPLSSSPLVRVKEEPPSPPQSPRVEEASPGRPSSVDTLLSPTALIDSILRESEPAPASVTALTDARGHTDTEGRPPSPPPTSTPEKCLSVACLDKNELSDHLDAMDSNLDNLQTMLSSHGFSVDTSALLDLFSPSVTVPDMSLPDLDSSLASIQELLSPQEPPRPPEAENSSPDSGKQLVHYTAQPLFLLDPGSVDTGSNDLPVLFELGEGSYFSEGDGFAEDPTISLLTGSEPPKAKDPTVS
# Outline: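 HepG2 cells transfected with cis-promoter reporter units sensing endogenous transcription factor activity; reporter mRNA quantified 24 h post-dose by RT-PCR and capillary electrophoresis of 6-FAM-labelled products. Bidirectional fitting against DMSO.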
# [8] = ATG_MRE_CIS: Attagene CIS-FACTORIAL HepG2 Assay for human Metal Responsive Element (MRE) (AID 2282954); conditions: HepG2 MRE cis-reporter transcription, Attagene multiplex; actives raise or lower the signal
# Outline: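 After a 24 h chemical exposure, transiently transfected HepG2 cells yield RNA whose reporter sequences are amplified, FAM-labelled and sized by capillary electrophoresis. Curves are fitted bidirectionally relative to DMSO.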
# [9] = ATG_PBREM_CIS: Attagene CIS-FACTORIAL HepG2 Assay for human Phenobarbital-responsive Enhancer Module (PBREM) (AID 2282955); conditions: HepG2 PBREM cis-reporter, Attagene multiplexed transcription; actives raise or lower the signal
# Outline: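 Reporter mRNA read by RT-PCR, 6-FAM primer extension, HpaI digestion and capillary electrophoresis. Transfected HepG2 cells, 24 h compound exposure. Gain or loss of signal fitted bidirectionally relative to DMSO baseline.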
# [10] = biological target: Paired box protein Pax-6 (Homo sapiens) (UniProt P26367); assay: ATG_Pax6_CIS: Attagene CIS-FACTORIAL HepG2 Assay for human Paired Box 6 (PAX6) (AID 2282956); conditions: HepG2 CIS-FACTORIAL PAX6 reporter transcription, RNA readout; actives raise or lower the signal
# Sequence of Paired box protein Pax-6 (Homo sapiens) (P26367 whole entry, looked up): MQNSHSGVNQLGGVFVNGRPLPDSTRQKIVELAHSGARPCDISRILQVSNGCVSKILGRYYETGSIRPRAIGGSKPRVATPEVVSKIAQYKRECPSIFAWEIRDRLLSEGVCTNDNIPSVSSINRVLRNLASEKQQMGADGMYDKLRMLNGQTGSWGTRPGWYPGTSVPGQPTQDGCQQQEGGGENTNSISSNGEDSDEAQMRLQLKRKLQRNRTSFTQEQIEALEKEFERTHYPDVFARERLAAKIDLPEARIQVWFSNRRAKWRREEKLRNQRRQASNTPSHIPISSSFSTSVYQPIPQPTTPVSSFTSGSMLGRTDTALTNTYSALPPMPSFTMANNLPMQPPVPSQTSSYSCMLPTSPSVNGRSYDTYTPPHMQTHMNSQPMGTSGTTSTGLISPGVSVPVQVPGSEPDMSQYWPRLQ
# Outline: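 After twenty-four hours of chemical exposure, transfected HepG2 cells are harvested for RNA. Cis-promoter reporter transcripts are amplified, fluorescently labelled and sized by capillary electrophoresis, with gain and loss of signal scored against DMSO.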
# [11] = ATG_PXRE_CIS: Attagene CIS-FACTORIAL HepG2 Assay for human Pregnane X Receptor Element (PXRE) (AID 2282957); conditions: HepG2 Attagene CIS-FACTORIAL PXRE reporter, mRNA; actives raise or lower the signal
# Outline: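 Transfect HepG2 with MRTUs (cis promoter elements); dose chemical, incubate 24 h; isolate RNA, RT with oligo(dT), PCR, 6-FAM label, HpaI cut, CE. Gain/loss fit vs DMSO.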
# [12] = ATG_PPRE_CIS: Attagene CIS-FACTORIAL HepG2 Assay for human Peroxisome Proliferator-activated Response Element (PPRE) (AID 2282958); conditions: HepG2 PPRE cis-element reporter, Attagene transcription factor profiling; actives raise or lower the signal
# Outline: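 Read-out: fluorescent reporter mRNA fragments resolved by capillary electrophoresis after RT-PCR. HepG2 cells carried transiently transfected PPRE-driven cis reporter constructs and were dosed for 24 h; gain or loss of signal fitted relative to DMSO.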
# [13] = ATG_RORE_CIS: Attagene CIS-FACTORIAL HepG2 Assay for human RAR-related Orphan Receptor Element (RORE) (AID 2282959); conditions: HepG2 Attagene cis-factorial RORE reporter, mRNA; actives raise or lower the signal
# Outline: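 Readout: fluorescent reporter mRNA by RT-PCR plus capillary electrophoresis, 24 h after dosing transfected HepG2 cells. Endogenous transcription factor activity on a cis promoter element is measured. Gain or loss of signal fitted against DMSO.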
# [14] = ATG_Sox_CIS: Attagene CIS-FACTORIAL HepG2 Assay for human SRY-box transcription factor (SOX) (AID 2282960); conditions: HepG2 Attagene cis-factorial SOX reporter, mRNA; actives raise or lower the signal
# Outline: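 Read-out: fluorescent RT-PCR products of SOX1-linked reporter transcripts resolved by capillary electrophoresis, fitted bidirectionally against DMSO. Transiently transfected HepG2 cells, 24 h after chemical exposure, endogenous transcription factor activity.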
# [15] = biological target: Transcription factor Sp1 (Homo sapiens) (UniProt P08047); assay: ATG_Sp1_CIS: Attagene CIS-FACTORIAL HepG2 Assay for human Specificity Protein 1 (Sp1) (AID 2282961); conditions: HepG2 Sp1 cis-reporter transcription, actives raise or lower the signal
# Sequence of Transcription factor Sp1 (Homo sapiens) (P08047 whole entry, looked up): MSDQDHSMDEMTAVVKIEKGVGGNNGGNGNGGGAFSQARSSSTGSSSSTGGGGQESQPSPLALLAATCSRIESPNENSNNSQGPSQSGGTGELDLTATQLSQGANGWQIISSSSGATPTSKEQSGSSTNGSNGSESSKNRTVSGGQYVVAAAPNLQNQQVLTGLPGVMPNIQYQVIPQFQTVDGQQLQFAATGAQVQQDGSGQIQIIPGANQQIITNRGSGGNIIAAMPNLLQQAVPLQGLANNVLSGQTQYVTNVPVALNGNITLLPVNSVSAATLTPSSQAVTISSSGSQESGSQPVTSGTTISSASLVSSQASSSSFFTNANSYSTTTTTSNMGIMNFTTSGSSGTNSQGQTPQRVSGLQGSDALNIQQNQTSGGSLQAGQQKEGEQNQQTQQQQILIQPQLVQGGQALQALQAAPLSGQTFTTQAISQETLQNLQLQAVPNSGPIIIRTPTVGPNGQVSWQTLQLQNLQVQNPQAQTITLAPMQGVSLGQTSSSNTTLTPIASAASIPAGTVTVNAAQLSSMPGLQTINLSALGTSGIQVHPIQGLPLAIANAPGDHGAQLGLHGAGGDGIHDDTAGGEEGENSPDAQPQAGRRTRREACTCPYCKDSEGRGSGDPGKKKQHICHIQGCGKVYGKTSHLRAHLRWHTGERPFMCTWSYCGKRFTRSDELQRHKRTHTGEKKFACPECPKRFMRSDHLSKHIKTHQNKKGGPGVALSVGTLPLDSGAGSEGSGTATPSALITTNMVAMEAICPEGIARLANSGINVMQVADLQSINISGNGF
# Outline: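 Read-out: fluorescence of 6-FAM-labeled, HpaI-digested RT-PCR products separated by capillary electrophoresis. HepG2 cells carried transfected cis-element reporter units and were exposed to chemicals for 24 h; gain or loss of signal fitted relative to DMSO.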
# [16] = ATG_SREBP_CIS: Attagene CIS-FACTORIAL HepG2 Assay for human Sterol Regulatory Element Binding (SREBP) (AID 2282962); conditions: HepG2 Attagene cis-factorial SREBP reporter, mRNA; actives raise or lower the signal
# Outline: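 Twenty-four hours after chemical dosing of transfected HepG2 cultures, reporter RNA was converted to cDNA, amplified, end-labelled with 6-FAM and resolved by capillary electrophoresis. Responses were fitted relative to DMSO.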
# [17] = biological target: Signal transducer and activator of transcription 3 (Homo sapiens) (UniProt P40763); assay: ATG_STAT3_CIS: Attagene CIS-FACTORIAL HepG2 Assay for human Signal Transducer and Activator of Transcription 3 (STAT3) (AID 2282963); conditions: HepG2, Attagene cis-factorial STAT3 reporter transcription; actives raise or lower the signal
# Sequence of Signal transducer and activator of transcription 3 (Homo sapiens) (P40763 whole entry, looked up): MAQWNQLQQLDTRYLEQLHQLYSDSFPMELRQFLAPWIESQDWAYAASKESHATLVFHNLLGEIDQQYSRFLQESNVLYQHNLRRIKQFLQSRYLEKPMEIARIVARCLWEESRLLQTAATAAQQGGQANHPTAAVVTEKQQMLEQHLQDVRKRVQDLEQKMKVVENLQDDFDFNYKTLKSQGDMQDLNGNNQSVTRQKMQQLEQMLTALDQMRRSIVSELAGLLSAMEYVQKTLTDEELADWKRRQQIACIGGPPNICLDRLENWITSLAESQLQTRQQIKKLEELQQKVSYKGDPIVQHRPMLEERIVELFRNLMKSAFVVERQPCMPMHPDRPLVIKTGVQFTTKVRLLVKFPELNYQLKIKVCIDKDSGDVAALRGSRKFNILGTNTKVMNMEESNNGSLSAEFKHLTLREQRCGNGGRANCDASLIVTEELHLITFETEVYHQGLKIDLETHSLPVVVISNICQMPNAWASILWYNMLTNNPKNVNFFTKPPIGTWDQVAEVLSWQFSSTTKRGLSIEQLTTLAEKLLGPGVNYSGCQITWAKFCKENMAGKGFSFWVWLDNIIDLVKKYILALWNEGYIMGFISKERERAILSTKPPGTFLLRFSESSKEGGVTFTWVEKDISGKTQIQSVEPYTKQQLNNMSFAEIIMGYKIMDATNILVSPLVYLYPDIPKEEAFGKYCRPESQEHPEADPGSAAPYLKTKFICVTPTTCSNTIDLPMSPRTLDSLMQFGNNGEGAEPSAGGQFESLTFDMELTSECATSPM
# Outline: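 After a 24 h compound incubation, total RNA from MRTU-transfected HepG2 cells was converted to cDNA and reporter sequences PCR-amplified, labelled and profiled by capillary electrophoresis. Gain and loss of signal were referenced to DMSO.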
# [18] = ATG_TA_CIS: Attagene CIS-FACTORIAL HepG2 Assay for human TA Basal Promoter (AID 2282964); conditions: HepG2 Attagene CIS-factorial TA basal promoter reporter; actives raise or lower the signal
# Outline: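 HepG2 cells transiently transfected with multiple reporter units under cis promoter elements, reporting endogenous transcription factor activity; this endpoint tracks the TA basal promoter as background control. Reporter mRNA after 24 h dosing measured by RT-PCR/capillary electrophoresis; bidirectional fits versus DMSO.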
# [19] = biological target: Hypoxia-inducible factor 1-alpha (Homo sapiens) (UniProt Q16665); assay: ATG_HIF1a_CIS: Attagene CIS-FACTORIAL HepG2 Assay for human Hypoxia Inducible Factor 1 (HIF1A) (AID 2282951); conditions: HepG2 Attagene cis-factorial HIF1a reporter transcription; actives raise or lower the signal
# Sequence of Hypoxia-inducible factor 1-alpha (Homo sapiens) (Q16665 whole entry, looked up): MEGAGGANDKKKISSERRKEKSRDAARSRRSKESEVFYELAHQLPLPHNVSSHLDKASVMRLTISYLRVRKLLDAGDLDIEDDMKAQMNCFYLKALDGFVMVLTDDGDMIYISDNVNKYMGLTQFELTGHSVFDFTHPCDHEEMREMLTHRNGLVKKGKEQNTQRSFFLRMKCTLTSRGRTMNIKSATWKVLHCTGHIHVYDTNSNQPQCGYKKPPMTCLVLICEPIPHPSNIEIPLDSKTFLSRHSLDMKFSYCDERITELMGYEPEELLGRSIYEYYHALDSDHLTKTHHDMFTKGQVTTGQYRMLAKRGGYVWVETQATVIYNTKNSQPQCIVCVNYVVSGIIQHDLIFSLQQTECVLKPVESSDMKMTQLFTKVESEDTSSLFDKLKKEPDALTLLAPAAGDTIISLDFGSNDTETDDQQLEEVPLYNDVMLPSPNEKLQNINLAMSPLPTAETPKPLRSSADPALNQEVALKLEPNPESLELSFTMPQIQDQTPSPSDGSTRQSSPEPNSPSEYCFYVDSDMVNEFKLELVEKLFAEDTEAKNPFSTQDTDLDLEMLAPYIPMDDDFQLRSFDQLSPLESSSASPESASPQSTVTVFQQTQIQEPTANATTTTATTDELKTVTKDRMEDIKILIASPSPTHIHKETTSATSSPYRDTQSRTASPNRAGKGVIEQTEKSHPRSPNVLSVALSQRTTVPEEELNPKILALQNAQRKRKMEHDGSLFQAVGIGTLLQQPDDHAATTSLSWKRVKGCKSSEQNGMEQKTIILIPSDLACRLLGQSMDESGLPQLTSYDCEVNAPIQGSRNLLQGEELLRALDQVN
# Outline: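 RT-PCR/capillary electrophoresis fluorescence readout of reporter transcripts from endogenous-TF-driven cis elements in transfected HepG2 cells, 24 h exposure; activity fitted in both directions against DMSO controls.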
# [20] = ATG_TCF_b_cat_CIS: Attagene CIS-FACTORIAL HepG2 Assay for human T-Cell-Factor with beta-catenin (TCF/b-cat) (AID 2282965); conditions: HepG2 TCF/beta-catenin cis-reporter transcription, actives raise or lower the signal
# Outline: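 Endogenous transcription factor activity is captured through cis-promoter reporter constructs transiently introduced into human HepG2 liver cells. Induced reporter mRNA is measured after 24 h and fitted bidirectionally relative to DMSO.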
structure (smiles),measurement,setting,value
C/C=C(\C)C(=O)OCCc1ccccc1,outcome,[1],inactive
same,outcome,[2],inactive
same,outcome,[3],inactive
same,outcome,[4],inactive
same,outcome,[5],inactive
same,outcome,[6],inactive
same,outcome,[7],inactive
same,outcome,[8],inactive
same,outcome,[9],inactive
same,outcome,[10],inactive
same,AC50,[11],27.7 µM (active)
same,outcome,[12],inactive
same,outcome,[13],inactive
same,outcome,[14],inactive
same,outcome,[15],inactive
same,outcome,[16],inactive
same,outcome,[17],inactive
same,outcome,[18],inactive
Cc1ccc(S(=O)(=O)Oc2ccc(N=Nc3ccc(-c4ccc(N=Nc5c(O)ccc6cc(S(=O)(=O)O)cc(S(=O)(=O)O)c56)c(C)c4)cc3C)cc2)cc1,outcome,[1],inactive
same,outcome,[2],inactive
same,outcome,[3],inactive
same,outcome,[4],inactive
same,outcome,[5],inactive
same,outcome,[19],inactive
same,outcome,[7],inactive
same,outcome,[8],inactive
same,outcome,[10],inactive
same,AC50,[11],4.91 µM (active)
same,outcome,[14],inactive
same,outcome,[15],inactive
same,outcome,[16],inactive
same,outcome,[17],inactive
same,outcome,[18],inactive
same,outcome,[20],inactive
OCCOCCN1CCN(C2=Nc3ccccc3Sc3ccccc32)CC1,outcome,[1],inactive
same,AC50,[3],152 µM (active)
same,outcome,[4],inactive
same,outcome,[5],inactive
same,outcome,[19],inactive
same,outcome,[6],inactive
same,outcome,[7],inactive
same,AC50,[8],71.7 µM (active)
same,outcome,[10],inactive
same,AC50,[11],7.41 µM (active)
same,outcome,[13],inactive
same,outcome,[14],inactive
same,outcome,[15],inactive
same,outcome,[17],inactive
same,outcome,[18],inactive
same,outcome,[20],inactive
CCCCCCOC(=O)CCC,outcome,[1],inactive
same,outcome,[3],inactive
same,outcome,[4],inactive
same,outcome,[5],inactive
same,outcome,[8],inactive
same,outcome,[9],inactive
same,outcome,[10],inactive
same,outcome,[13],inactive
same,outcome,[14],inactive
same,outcome,[15],inactive
same,outcome,[17],inactive
same,outcome,[18],inactive
same,outcome,[20],inactive
COc1ccccc1[N+](=O)[O-],outcome,[1],inactive
same,outcome,[3],inactive
same,outcome,[4],inactive
same,outcome,[5],inactive
same,outcome,[19],inactive
same,outcome,[6],inactive
same,outcome,[9],inactive
same,outcome,[10],inactive
same,AC50,[11],71.7 µM (active)
same,outcome,[13],inactive
same,outcome,[14],inactive
same,outcome,[15],inactive
same,outcome,[16],inactive
same,outcome,[17],inactive
same,outcome,[18],inactive
same,outcome,[20],inactive
CC(C)CC(C)CC(O)CC(C)C (stereo not drawn),outcome,[1],inactive
same,outcome,[4],inactive
same,outcome,[5],inactive
same,outcome,[19],inactive
same,outcome,[6],inactive
same,outcome,[7],inactive
same,outcome,[8],inactive
same,outcome,[9],inactive
same,outcome,[10],inactive
same,outcome,[11],inactive
same,outcome,[12],inactive
same,outcome,[14],inactive
same,outcome,[15],inactive
same,outcome,[16],inactive
same,outcome,[17],inactive
same,outcome,[18],inactive
same,outcome,[20],inactive
COc1cccc(OC)c1O,outcome,[1],inactive
same,outcome,[2],inactive
same,outcome,[4],inactive
same,outcome,[5],inactive
same,outcome,[19],inactive
same,outcome,[6],inactive
same,outcome,[8],inactive
same,outcome,[10],inactive
same,AC50,[11],27 µM (active)
same,outcome,[12],inactive
same,outcome,[13],inactive
same,outcome,[14],inactive
same,outcome,[15],inactive
same,outcome,[16],inactive
same,outcome,[17],inactive
same,outcome,[18],inactive
same,outcome,[20],inactive
